# SKKanGAS inh: inhibitors of SKKanGAS S. pyogenes growth in kanamycin (SK-promoter or general growth effect). BacTiter-Glo, 6 h. inhibition, % at 7.5 µM. 300,000 tested, 1.3% active. AID 1662;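 active = mean replicate score, as percent of positive control median, at least 50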;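 note: strain carries kanamycin resistance gene driven by streptokinase promoter and grows in 40 µg/ml kanamycin; loss of luminescence reflects streptokinase promoter inhibition or plain growth inhibition; 0% = median of DMSO wells and 100% = positive control at its reference dose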
# Beta apoptosis: blocks beta cell apoptosis | INS-1E cytokine-induced death, ATP luminescence, 48 h; percent of positive-control rescue, neutral wells zero | 300,000 tested, 0.8% active | protection from apoptosis, % (test concentration not listed) | AID 435005;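 active = Every replicate reaches about 75%, or at least half do and their mean reaches it too, limit read from the data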;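 note: 0% = cytokine-treated negative control wells and 100% = positive control rescue; higher means more ATP so stronger rescue from cytokine killing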
# CSC inhib: cancer stem cell inhibition; cancer stem cell-like cells viability, luminescence; inhibition, % at 7.5 µM; 300,000 tested, 1.1% active; in the data active = inhibition above about 75%; tested in HMLE shEcad cells
# MPTP block: blocks calcium-induced mitochondrial swelling. isolated mouse mitochondria, Ca2+ swelling absorbance, 30 min. inhibition, % at 10 µM. 360,000 tested, 1.4% active;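 active = inhibition of 50% or more, scaled per plate between neutral and stimulator controls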;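 note: 0% = DMSO wells given calcium and 100% = 1 mM EGTA wells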
# Mdm2-MdmX inh: inhibitors of human Mdm2/MdmX interaction. O15151+Q00987. SaOS-2 split-luciferase Mdm2/MdmX complementation, luminescence. inhibition, % at 8 µM. 330,000 tested, 3% active. AID 485346;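 active = inhibition of at least 50% at 8 µM in the primary screen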
# NR3A LBD binder: modulates the human NR3A ligand-binding domain. NR3A LBD differential scanning fluorimetry, Tm shift; 0% = protein alone, 100% = glycine-bound protein. Tm shift relative to glycine control, % at 25 µM. 340,000 tested, 2.5% active. AID 1259313;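 active = melting temperature shift of at least 10% of the positive control shift, at one fixed dose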
# * marks the source's active call; other numbers are inactive results; . = not tested or not shown. Rows were chosen to be rich in hits. Some 6.9% of all compounds tested hit in one or more screens of this group.
SMILES,SKKanGAS inh,Beta apoptosis,CSC inhib,MPTP block,Mdm2-MdmX inh,NR3A LBD binder
CC(NC(=O)CN(c1cccc(C(F)(F)F)c1)S(C)(=O)=O)c1ccccc1 (stereo not drawn),3,-1,-2,1,22,0
Cc1cc(C(=O)CSc2nnc(N)s2)c(C)n1Cc1cccs1,-4,1,30,14,2,-2
Cc1nn(Cc2ccc(Cl)cc2Cl)c(C)c1NC(=O)c1nn(C)cc1Cl,-6,-6,-7,-2,13,0
COc1ccc(CCNc2cc(N3CCN(C(=O)c4ccc(C)cc4)CC3)ccc2[N+](=O)[O-])cc1OC,0,90*,17,.,28,.
Nc1ccc2ncccc2c1N,.,-3,43,1,.,-2
Cc1ccc(-c2csc(NC(=O)/C=C/c3cccs3)n2)cc1C,37,-2,-6,0,35,19*
Cc1ccc(C)c(S(=O)(=O)NC(C)C(=O)Nc2ccc(-c3nc4ccccc4s3)cc2)c1 (stereo not drawn),-10,5,10,5,38,25*
Cc1ccc(C)c(/C=C/C(=O)c2ccccc(=O)c2O)c1,99*,49,92*,6,.,-4
COCCCNC(=O)Cn1cnc2sc(C)c(S(=O)(=O)N3CCN(c4ncccn4)CC3)c2c1=O,5,.,18,1,4,1
Cc1nc(-c2ccccc2)sc1C(N)=O,-1,-4,.,1,28,19*
Cc1c(Cl)cccc1NC(=O)COC(=O)CCc1nc2ccccc2n1-c1ccccc1,-8,5,-4,2,-8,25*
O=C(OCc1csc(Nc2ccccc2)n1)c1ccc(Cl)cc1,55*,-9,.,0,-16,11*
Cc1c(/C=N/NC(=O)c2ccc(O)cc2)c2ccccn2c1C(=O)c1ccc(F)cc1,52*,6,30,-1,46,18*
Cc1ccc(-c2csc3ncnc(-n4cnc5ccccc54)c23)cc1,3,-2,77*,-1,40,-3
Cc1ccc(NC(=S)NCc2ccc(Cl)cc2)c(C)c1,8,6,-1,3,6,0
FC(F)(F)c1ccc(CN2C[C@@H]3C(c4ccccc4)C4(c5cccnc5)CC3(C4)[C@H]2c2ccccc2)cc1 (stereo partly drawn),21,13,63,2,25,-1
COc1cccc(CNC(=O)C2CCN(S(=O)(=O)N3CCCCC3)CC2)c1,-7,-3,2,0,-12,13*
COc1ccc(C(=O)OCC(=O)Nc2ccc3c(c2)OCO3)cc1S(=O)(=O)N1CCOCC1,.,.,.,-2,-6,3
O=C(Cc1ccccc1)Nc1ccc(C(=O)Nc2ccc(O)cc2)cc1,2,4,-4,-2,31,35*
Brc1ccc(C2C3=C(Nc4ncnn42)c2ccccc2OC3c2ccncc2)cc1 (stereo not drawn),88*,-1,28,2,29,-3
C=C1C(=O)[C@]23C[C@H]1CCC2[C@]1(C)CCC[C@@](C)(C(=O)O)C1C[C@@H]3O (stereo partly drawn),.,.,.,0,.,.
O=C(/C=C/c1ccc(N2CCCCC2)c([N+](=O)[O-])c1)c1ccc(S(=O)(=O)N2CCCC2)cc1,3,3,29,1,.,-4
CC1(C)N=C(N)N=C(N)N1c1ccc(OCCCOc2ccccc2)c(Cl)c1,111*,103*,85*,-1,.,5
CC(C)(C)OC(=O)C[C@@H]1C/C=C\C[C@H](CC(=O)N(CCO)Cc2ccccc2)C(=O)N[C@H](C(C)(C)C)COC1=O,.,10,0,1,5,1
COc1ccc(CN(C)C(C)C(=O)N(C)CC(=O)Nc2ccc(C)cc2)cc1F (stereo not drawn),.,-1,-5,-1,7,1
SMILES,SKKanGAS inh,Beta apoptosis,CSC inhib,MPTP block,Mdm2-MdmX inh,NR3A LBD binder
CCN1CCN(c2ccc(S(=O)(=O)N3CCOCC3)cc2NC(=O)C2CCC(C(C)(C)C)CC2)CC1 (stereo not drawn),.,.,.,-1,.,19*
O=C(/C=C/NNC(=O)c1ccccc1)c1ccc(Br)cc1,23,8,17,1,25,0
Cc1ccc(NC(=O)c2ccc(NS(=O)(=O)c3cccc4cccnc34)cc2)cc1,11,.,3,2,33,28*
Cc1ccc(S(=O)(=O)N(C)C)cc1NC(=O)COC(=O)C1CCCC1,10,-4,5,-1,-4,21*
CC(=O)c1c(C)oc2ccc(NS(=O)(=O)c3cccs3)cc12,5,1,-6,-1,8,17*
COc1ccc2cc(/C=N/NC(=O)c3ccc(CN(c4cccc(Cl)c4Cl)S(C)(=O)=O)cc3)c(Cl)nc2c1,27,-7,85*,0,19,3
COc1cc(C(=O)Nc2nc(C)cc(C)n2)cc(OC)c1OC,0,5,9,0,5,-1
Cc1cccc(N2CCN(C(=O)c3ccc4nc(N5CCCCC5)sc4c3)CC2)c1C,51*,12,84*,5,32,-1
O=C1OCCN1C(=O)[C@H]1[C@H](c2ccc(Cl)cc2)C(c2cccc(Cl)c2)=NN1c1ccccc1,16,2,35,1,25,17*
COc1ccc2nc(N3C(=O)CC(Cc4cc(C)cc(C)c4)C3=O)sc2c1 (stereo not drawn),18,-5,1,-1,28,4
O=C(Cc1cccc(C(F)(F)F)c1)NCC(=O)Nc1cc(Cl)ccc1Cl,-9,2,6,1,35,-7
CCCCOCCCNC(=S)Nc1ccc(S(=O)(=O)N2CCOCC2)cc1,-4,3,4,36,-27,-2
Cc1cccc(C)c1NC(=O)CN1N=NC2C(=O)N(c3cccc(Cl)c3)C(=O)C21 (stereo not drawn),-2,-4,8,2,9,18*
COc1ccc(-c2cc3nc[nH]c(=O)c3s2)cc1,56*,2,3,-1,-65,-2
CCOCC(=O)OCC(=O)NC12CC3CC(CC(C3)C1)C2,-12,-2,-10,2,0,-2
Cc1cccc(CS(=O)(=O)Cc2ccc(C(=O)NC3CCCCC3)o2)c1,-5,3,-9,0,-10,-1
O=C(CCC(=O)Nc1ccc(Br)cc1)N/N=C/c1cc([N+](=O)[O-])ccc1O,56*,3,12,4,50,-13
COc1ccccc1C1NC(=O)c2ccccc2O1 (stereo not drawn),-10,0,12,0,-7,-4
Cc1ccc(NC(=S)NC(=O)c2ccc(-c3ccc(Cl)cc3)o2)c(O)c1,68*,3,13,3,7,34*
CCOc1ccccc1CN1[C@@H](c2ccc(OC)cc2)CC(C(=O)OC)(C(=O)OC)[C@H]1c1ccccc1,.,.,.,3,.,.
O=C(O)c1ccc(COc2ccccc2Cl)cc1,-4,-12,8,-1,-5,13*
